# From PubChem BioAssay AID540276 (National Center for Advancing Translational Sciences (NCATS), 2011)
# Among all 300,000 compounds or so, about 5,400 (1.8%) were called active. Where a call stands in place of a potency, no number is given. Inconclusive results (about 28%) are left out. Calls come from the whole dose curve; tested in HEK293 cells. Many of the other results were omitted from the sample, so actives are more common in it than they were.
# Assay: qHTS for inhibitors of binding or entry into cells for Marburg Virus
# Conditions: Marburg virus pseudotyped entry inhibition, cell reporter; series mostly up to 37.8 µM
# Potency is the fitted concentration of half-maximal effect.
row,Structure (SMILES),Potency
1,Cn1c(CNC(=O)C(C)(C)C)nc2ccccc21,inactive
2,COc1ccc(/C=C/c2noc(-c3ccccc3OC(C)=O)n2)cc1,11.2 µM (active)
3,Cc1cc(Oc2ccccc2)nc(N2CCOCC2)n1,inactive
4,CN(C)c1ccc(CNC2C3CC4CC(C3)CC2C4)cc1 (stereo unspecified),14.6 µM (active)
5,Cc1ccccc1-n1cc(CNC(=O)C2CCC(=O)N(C3CC3)C2)cn1 (stereo unspecified),inactive
6,CC(=O)Nc1cccc(NC(=O)c2c(-c3ccccc3)noc2C)c1,inactive
7,O=C(NCC(=O)N1CCN(c2ncc(C(F)(F)F)cc2Cl)CC1)c1ccc(Br)o1,inactive
8,CN(CC(=O)NCCc1ccc(S(N)(=O)=O)cc1)CC(=O)Nc1ccc(Cl)cc1,inactive
9,CCc1nnc(NC(=O)C2CCN(C(=O)c3ccccc3C)CC2)s1,inactive
10,Cc1cc(O)ccc1-c1cnc2ccccc2n1,inactive
11,Cc1ccc(NC(=O)CSC2=C(C#N)[C@H](c3ccc4c(c3)OCO4)CC(=O)N2)cc1C,inactive
12,CC(C)CN1CC(C)C(=O)N(c2ccccc2)C1=S (stereo unspecified),inactive
13,COc1ccccc1C(=O)Nc1ccc(C)c(S(=O)(=O)N2CCCCC2)c1,8.91 µM (active)
14,CCCn1c(NCc2ccccc2F)nc2ccccc21,inactive
15,CC(C)(C)c1ccc(Cn2nnc3c(=O)[nH]c(C4CCCN(C(=O)c5ccco5)C4)nc32)cc1 (stereo unspecified),10 µM (active)
16,CCOC(=O)C1CCCN(CCSc2ccc(C)cc2)C1 (stereo unspecified),inactive
17,NC(=O)C1CCN(C(=O)c2cn(-c3ccccc3)nc2-c2cccnc2)CC1,inactive
18,CCOc1cc(N2CCOCC2)c(OCC)cc1NC(=O)COC(=O)[C@H](Cc1c[nH]c2ccccc12)NC(C)=O,inactive
19,O=C(c1ccccc1Oc1ccccc1)N1CCN(c2ccc(F)cc2)CC1,inactive
20,CCOC(=O)CSC1=c2ccccc2=NC1c1cccs1 (stereo unspecified),inactive
21,CCc1ccc(CNC(=O)c2cc3c(=O)n(CC)c4ccccc4c3s2)cc1,inactive
22,COCCC(=O)N1CCC(Oc2ccc(C(=O)NCc3ccon3)cc2)CC1,inactive
23,CC1CCCN(CCOCCOc2ccccc2-c2ccccc2)C1 (stereo unspecified),11.2 µM (active)
24,Cc1ccc(NC(=O)CSCC(=O)Nc2sccc2C#N)cc1,inactive
25,COc1ccc(-c2csc(NC(=O)c3ccc(N4C(=O)CCC4=O)cc3)n2)cc1OC,inactive
26,CC(C)(C)NC(=O)NC(=O)COC(=O)Cc1ccc(Cl)cc1Cl,inactive

row,Structure (SMILES),Potency
1,COc1ccc(CCNC(=O)c2ccccc2OCc2ccccc2)cc1,inactive
2,Cc1cccc(NS(=O)(=O)c2ccc([N+](=O)[O-])cc2)n1,inactive
3,COc1ccc(CNC(=O)C(C)NCc2ccccc2Cl)cc1 (stereo unspecified),inactive
4,COc1cc(/C=C2\C(=N)N3N=C(CC(=O)N4CCOCC4)SC3=NC2=O)cc(OC)c1OC,inactive
5,COc1ccc(-n2ncc3c2CC(C)(C)CC3NC(=O)CCc2c(C)nn(C)c2C)cc1 (stereo unspecified),inactive
6,Cc1cc(NC(=O)CCN2CCN(Cc3ccccc3)CC2)ccc1Br,inactive
7,O=C(/C=C/c1ccccc1)c1ccccc1O,inactive
8,CCC(C(=O)OCCN(CC)CC)c1ccccc1 (stereo unspecified),inactive
9,CCc1ccc2oc(-c3ccc(N)cc3)nc2c1,5.17 µM (active)
10,Cc1cc(Nc2ccc(Cl)cc2)nc(N2CCOCC2)n1,7.94 µM (active)
11,O=C1c2cccc3c([N+](=O)[O-])ccc(c23)C(=O)N1CC1CCCO1 (stereo unspecified),23.1 µM (active)
12,CCn1nnc2cc(C(=O)Nc3ccc(C(=O)OC(C)C)cc3)ccc21,inactive
13,COc1cc(/C=N/NC(=O)c2ccc(N3CCCC3=O)cc2)ccc1O,inactive
14,COc1ccccc1CN1CCNC(=O)C1CC(=O)N(C)CC1CCOCC1 (stereo unspecified),inactive
15,CCCCc1nc2cc(C(=O)NCCc3cnn(C)c3)ccc2o1,inactive
16,COc1ccc(C(=O)COC(=O)c2c(C)noc2C)cc1Cl,inactive
17,COc1ccc(S(=O)(=O)N2CCN(c3cnccn3)CC2)cc1,inactive
18,O=C(NC1CCCC1)C(c1ccco1)N(C(=O)c1ccco1)c1ccc(F)cc1 (stereo unspecified),inactive
19,COc1ccccc1C1C2=C(COC2=O)Nc2cc3c(cc21)OCO3 (stereo unspecified),inactive
20,COc1ccc(OC)c(NC(=O)c2sc3nc(C)cc(C)c3c2N)c1,inactive
21,CSCCC(NC(=O)COc1ccccc1)C(=O)N(C)CC(=O)Nc1ccc(C)cc1 (stereo unspecified),inactive
22,CC(=O)C1=C(C)NC(=O)NC1c1ccc2c(c1)OCO2 (stereo unspecified),inactive
23,COC(=O)c1ccc(COc2ccc(/C=N/NC(=O)C(=O)Nc3ccc(OC)cc3)cc2OC)o1,inactive
24,O=C(NC(Cc1ccccc1)C(=O)N1CCCC(C(F)(F)F)C1)c1ccccc1 (stereo unspecified),inactive
25,CC(=O)Nc1ccc(Nc2ncnc3c2nnn3Cc2ccccc2Cl)cc1,inactive
26,COc1ccc(N2CCN(CCNC(=O)Nc3cc(Cl)ccc3Cl)CC2)cc1,inactive

row,Structure (SMILES),Potency
1,O=C(c1ccccc1)C(O)(CN1CCCCC1)c1ccccc1 (stereo unspecified),inactive
2,CCCCn1c(N)c(N(CC(C)C)C(=O)c2ccc(Br)o2)c(=O)[nH]c1=O,inactive
3,COc1ccc(OC)c(Cc2nnc(CCC(=O)NC3CCCC3)o2)c1,inactive
4,COc1ccc2oc(N)nc2c1,inactive
5,O=C1COc2ccc(C(=O)COC(=O)CCOc3ccccc3)cc2N1,inactive
6,COc1ccc(C(=O)O)cc1S(=O)(=O)NC1CCN(Cc2ccccc2)CC1,inactive
7,O=C(NNc1nc(N2CCCC2)nc(N2CCCC2)n1)c1ccccc1,inactive
8,COc1cc(CC(=O)Nc2nc(-c3ccc(F)c(F)c3)cs2)cc(OC)c1OC,7.94 µM (active)
9,CCc1ccc(N(C(=O)c2csnn2)C(C(=O)NC2CCCCC2)c2ccncc2)cc1 (stereo unspecified),inactive
10,Cc1ccc2[nH]c(=O)c(CC=C(Cl)Cl)c(C)c2c1,inactive
11,CCOc1cc(CNCc2ccccn2)ccc1OCC(=O)NC(C)(C)C,7.08 µM (active)
12,O=C1CC2(CCCC2)C(=O)N1CN1CCN(S(=O)(=O)c2ccc(F)cc2F)CC1,inactive
13,CCOc1cc(N2CCOCC2)c(OCC)cc1NC(=O)COc1cccc(Cl)c1,inactive
14,OC(CNC1CCCCC1)c1ccccc1 (stereo unspecified),inactive
15,CC(C)C(c1nnnn1CCc1ccccc1)N1CCN(C(=O)c2ccco2)CC1 (stereo unspecified),inactive
16,COc1cccc2c1C(=O)c1c(O)c3c(c(O)c1C2=O)CC(O)(C(C)=NNC(=O)c1ccc(Cl)c(Cl)c1)CC3OC1CC(N)C(O)C(C)O1 (stereo unspecified),0.447 µM (active)
17,COc1ccc(C)cc1NC(=S)N1CCOCC1,inactive
18,CC(=O)Nc1ccc(NC(=O)CS(=O)(=O)c2cn(CC(=O)N3CCCCC3)c3ccccc23)cc1,inactive
19,Cc1ccc(Nc2nnc(SC(C)C(=O)NC3CC3)s2)cc1 (stereo unspecified),inactive
20,Cc1nn(-c2ccccc2)c(C)c1NC(=O)COC(=O)Cc1ccccc1,inactive
21,CCc1ccccc1N(CC(=O)NCC1CCCO1)C(=O)CCC(=O)Nc1nccs1 (stereo unspecified),inactive
22,COc1cc(NC(=O)CSc2ccc(-c3cccnc3)nn2)cc(OC)c1,inactive
23,Cc1ccc(C(c2nnnn2C(C)(C)C)N2CCc3ccccc3C2)cc1 (stereo unspecified),inactive
24,Cn1c(=O)c2c(nc(NCCc3ccccc3)n2Cc2ccccc2)n(C)c1=O,7.3 µM (active)
25,Cc1nc(/N=C(\N)NC(=O)NC2CCCCC2)nc2ccccc12,7.94 µM (active)
26,COC(=O)C(C)Sc1nc2c(c(=O)n(C)c(=O)n2C)n1Cc1cccc(C)c1 (stereo unspecified),inactive

row,Structure (SMILES),Potency
1,COc1ccc(-c2nn(-c3ccccc3)cc2/C=C\C(=O)N2CCOCC2)cc1[N+](=O)[O-],inactive
2,CCOc1ccc(CCNC(=O)c2ccc3c(c2)sc2nc(-c4ccc(F)cc4)cn23)cc1OCC,2.51 µM (active)
3,CCN(CC)CCCC(C)n1c2nc(=O)[nH]c(=O)c-2nc2cc(Cl)ccc21 (stereo unspecified),5.62 µM (active)
4,CCCN(CC1CC1)C(=O)COC(=O)c1ccc(C)cc1O,inactive
5,COc1ccc(-c2ccc(Nc3ccc(S(=O)(=O)N4CCCC4)cc3)nn2)cc1OC,14.6 µM (active)
6,CCOc1ccccc1-c1nc(CN2CCC(C(=O)N3CCOCC3)CC2)c(C)o1,inactive
7,COc1cc(/C=N/NC(=O)c2ccccc2)ccc1OS(=O)(=O)c1ccccc1,9.2 µM (active)
8,C#CCOc1ccc(/C=C2/C(=O)NN(c3ccccc3)C2=O)cc1OC,inactive
9,COc1cccc(N(C(=O)CNC(=O)c2ccco2)C(C(=O)NC2CCCCC2)c2cccnc2)c1 (stereo unspecified),inactive
10,CC(=O)CSc1nc(CCc2ccccc2)c(C#N)c(=O)[nH]1,inactive
11,O=C(NCc1cccnc1)c1cn(-c2ccccc2)nc1-c1cccs1,inactive
12,CC1CCN(C(=O)COC(=O)CCC(=O)c2cccs2)CC1,inactive
13,COc1ccc(C)cc1NC(=O)CSc1nnc2ccc(-c3ccccn3)nn12,inactive
14,Cc1cc(Nc2ccccc2)nc(N)n1,inactive
15,CCOc1ccc(C(O)Cn2c(=N)n(CCN3CCCCC3)c3ccccc32)cc1 (stereo unspecified),18.3 µM (active)
16,COC1=CC(=O)OC(c2ccc(OC)cc2)C1 (stereo unspecified),inactive
17,NCCCCCC(=O)N/N=C/c1ccc2nccnc2c1,2.82 µM (active)
18,NS(=O)(=O)c1ccc(NC(=O)COC(=O)c2c3c(nc4ccccc24)/C(=C\c2ccc4c(c2)OCO4)CCC3)cc1,11.6 µM (active)
19,COc1ccc(S(=O)(=O)N2CCC(C(=O)NCc3ccco3)CC2)cc1C,inactive
20,O=C(OCC(=O)N1CCCCCC1)c1ccc(Br)c(S(=O)(=O)N2CCOCC2)c1,inactive
21,Cc1ccc(NC(=O)CSc2nc(=O)n(CCN(C)C)c3c2CCCC3)c(C)c1,inactive
22,CCOc1ccc(CC(=O)NCCS(=O)(=O)N2CCN(c3ccccc3)CC2)cc1,inactive
23,COc1cc(CN2CC(C)CC(C)C2)cc([N+](=O)[O-])c1O (stereo unspecified),inactive
